# From PubChem BioAssay AID485364 (National Center for Advancing Translational Sciences (NCATS), 2010)
# About 11,000 (3.1%) of roughly 360,000 compounds were called active. Inconclusive results (about 4%) are left out. Calls follow the shape of the dose curve; as a rule, active = well fitted inhibition curve with a large enough effect; inconclusive = small, poorly fitted or top-dose-only effect; inactive = no such curve, though single readings can be large or run the other way. The full list was thinned out, with actives kept by preference.
# Target: Schistosoma mansoni thioredoxin glutathione reductase (TGR) (UniProt Q962Y6)
# Experiment: qHTS Assay for the Inhibitors of Schistosoma Mansoni Peroxiredoxins; also: nearly all actives have a fitted effect of over 60% in size
# Conditions: purified TGR, DTNB reduction, TNB absorbance 405 nm; series mostly up to 114 µM; activity change, negative = inhibition: at the top concentration
# Procedure, shortened: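 First, TGR (20 nM dispensed) and NADPH were mixed with compound. Second, a 15 min room-temperature incubation followed. Third, further NADPH and then DTNB were added to start the reaction. Finally, TNB absorbance was monitored kinetically.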
# % is scaled to controls: 0 for no effect and ±100 for the full control effect; potency is read from the fitted curve at half-maximal effect.
Compound,"activity change, negative = inhibition",Potency
COc1ccccc1C(CNC(=O)c1cccc(NS(=O)(=O)c2ccc(Br)cc2)c1)N(C)C (centres undefined),-18.1% (inactive),–
O=C(CSc1nnc(CNC(=O)c2ccccc2)n1-c1ccc(F)cc1)Nc1ccccc1F,-11.6% (inactive),–
CC1CCCN(c2cc3c(cc2F)c(=O)c(S(=O)(=O)c2cccc(Cl)c2)cn3Cc2ccccc2)C1 (centres undefined),-1.38% (inactive),–
O=C(CSc1nc(=O)n(Cc2cccnc2)c2c1CCC2)Nc1ccc(F)cc1F,3.22% (inactive),–
COc1ccc(OC)c(CCNC(=O)CCCn2c(=O)c3cccn3c3cccnc32)c1,1.8% (inactive),–
O=c1n(Cc2cccc(C(F)(F)F)c2)c2ccccc2c2nc(-c3ccccc3)nn12,8.09% (inactive),–
CCCCN(C(=O)/C=C/c1ccco1)c1c(N)n(CC(C)C)c(=O)[nH]c1=O,–,44.7 µM (active)
Cc1ccc(Cl)cc1NC(=O)Cc1ccc(-n2c(C)nc3cccnc32)cc1,-13.5% (inactive),–
Cn1nc(-c2ccccc2)c(CO)c1Sc1ccccc1,-3.58% (inactive),–
COC(=O)c1ccc(COC(=O)c2cnccn2)cc1,2.29% (inactive),–
Nc1ccccc1SC(C[N+](=O)[O-])c1ccccc1 (centres undefined),–,17.8 µM (active)
CCN(CCCNC(=O)c1ccc(Sc2ccc(C)cc2)c(NC(C)=O)c1)c1cccc(C)c1,1.43% (inactive),–
O=C(NCCS(=O)(=O)N1CCN(c2ccc(F)cc2)CC1)c1ccccc1Br,-2.24% (inactive),–
O=C(O)CSc1ccc(S(=O)(=O)N2CCCC2)cn1,–,50.1 µM (active)
Cc1ccc(NC(=O)C(Cc2ccccc2)NS(=O)(=O)c2ccc3c(c2)oc(=O)n3C)cc1C (centres undefined),-0.776% (inactive),–
CCc1ccc(CCC(=O)Nc2ccc(S(N)(=O)=O)cc2)o1,–,50.1 µM (active)
CC(=O)c1ccc(S(=O)(=O)Nc2ccc(C(=O)NCC(c3ccccc3)N(C)C)cc2)cc1 (centres undefined),–,14.1 µM (active)
O=C(CCn1ccc2cc(S(=O)(=O)N3CCCC3)ccc21)NCc1cccc(Cl)c1,-5.15% (inactive),–
COCCN(Cc1ccco1)C(=O)Cn1ncc2c([nH]c3ccccc32)c1=O,-24.7% (inactive),–
O=C(Nc1ccc(Oc2ccccc2)cc1)C1CCN(S(=O)(=O)c2ccc(Cl)cc2)CC1,-7.31% (inactive),–
O=C(Nc1cc(-c2nc3ccccc3o2)ccc1Cl)c1cc([N+](=O)[O-])ccc1N1CCOCC1,-0.536% (inactive),–
COc1cc(OC)c(OC)cc1/C=C/c1nc2cc3ccccc3cc2c(=O)n1-c1ccc(F)c(Cl)c1,2.39% (inactive),–
O=C(Cn1c(=O)n(Cc2cccs2)c(=O)c2cccnc21)Nc1ccc(F)cc1,-3.83% (inactive),–
CC(C)C1C2=C(CC(C)(C)CC2=O)ON1c1ccccc1 (centres undefined),–,28.2 µM (active)
O=S(=O)(c1cc(Cl)ccc1Cl)N1CCN(Cc2ccco2)CC1,-16.2% (inactive),–

Compound,"activity change, negative = inhibition",Potency
COc1cc(C(c2c(NC(=O)c3ccco3)sc(C)c2C)N2CCOCC2)cc(OC)c1OC (centres undefined),-35.7% (inactive),–
O=C(CCNS(=O)(=O)c1ccccc1C(F)(F)F)NCc1ccc2c(c1)OCO2,-10.5% (inactive),–
CCCN(C(=O)Cn1cc(S(=O)(=O)N2CCN(c3ccccc3F)CC2)c2ccccc2c1=O)c1cccc(C)c1,-0.645% (inactive),–
COc1ccc(C(CNC(=O)c2ccc(S(=O)(=O)Nc3ccccc3F)cc2)N(C)C)cc1 (centres undefined),0% (inactive),–
CCOc1ccccc1NC(=O)CN1CCCN(Cc2cccc(Cl)c2)S1(=O)=O,5.08% (inactive),–
Cc1ccc(C)n1-c1nnc(N2CCC(C(=O)NCc3ccccc3Cl)CC2)s1,-21.1% (inactive),–
COc1ccc(CNC(=O)CSc2n[nH]c(-c3ccc(F)cc3)n2)cc1,2.87% (inactive),–
COc1ccc(Nc2cc(C(=O)NCCCN(C)c3ccccc3)c3ccccc3n2)c(OC)c1,9.2% (inactive),–
Cc1ccc(C(=O)Cn2cccn2)cc1,2.69% (inactive),–
COc1cccc(CNC(=O)c2ccc3c(c2)sc2nc(-c4cccc(OC)c4)cn23)c1,-0.0879% (inactive),–
CN(C)C(CNC(=O)c1ccc(S(=O)(=O)NCc2ccco2)cc1)c1ccccc1 (centres undefined),-27% (inactive),–
COc1ccc(Cl)cc1NC(=O)CSc1nc(-c2cccs2)cc(C(F)(F)F)n1,-0.774% (inactive),–
CCc1cc(C(c2ccccc2OC)N2CCOCC2)c(NC(=O)c2ccccc2)s1 (centres undefined),–,20 µM (active)
COc1ccc(CCNCc2c(C(=O)O)c(C)n(Cc3cccc(C)c3)c2C)cc1OC,-2.69% (inactive),–
CCOc1ccc(C(C)=O)cc1COC(=O)CN1C(=O)NC2(CCCC2)C1=O,–,10 µM (active)
CCN(CC(=O)NCc1ccc(Cl)cc1)C(=O)c1c(C)noc1C,-9.68% (inactive),–
CCc1ccc(NC(=O)c2cc(S(=O)(=O)NC3CCCCCC3)ccc2F)cc1,3.87% (inactive),–
Cc1cc(OC(=O)c2ccc(Cl)cc2)cc(=O)n1C,–,44.7 µM (active)
CCCn1c(=N)n(CC(O)COc2ccccc2OC)c2ccccc21 (centres undefined),4.68% (inactive),–
Cc1cc(C)cc(OC(C)C(=O)Nc2nc3c(s2)CCCC3)c1 (centres undefined),5.35% (inactive),–
CCc1ccc(CNC(=O)c2cc3c(=O)n(CC)c4ccccc4c3s2)cc1,8.1% (inactive),–
O=C(Nc1ccc(-c2nc3cc(NC(=O)c4ccccc4Cl)ccc3o2)cc1)c1ccccc1Cl,2.81% (inactive),–
Cc1ccc(-n2c(-c3ccc(Cl)cc3)n[nH]c2=S)cc1,7.4% (inactive),–
Cc1ccccc1OCCSc1nc2ccc(NC(=O)c3ccco3)cc2s1,4.23% (inactive),–
CN1c2ccc(Cl)cc2-c2nc(SCC(=O)Nc3cc(F)ccc3F)ncc2S1(=O)=O,0.619% (inactive),–

Compound,"activity change, negative = inhibition",Potency
O=C(Cc1ccc(Cl)cc1)NC(=S)Nc1ccccc1O,-7.71% (inactive),–
COC(=O)c1c(NC(=O)c2ccc(Cl)c(Cl)c2)sc2c1CCCC2,-1.51% (inactive),–
O=C(Nc1ccc(C(=O)OCc2cc(=O)n3nc(C4CC4)sc3n2)cc1)c1ccc(F)cc1,-6.43% (inactive),–
CCSc1nc(C)c(CCOc2cccc(C)c2)c(=O)[nH]1,-7.91% (inactive),–
COc1ccccc1CNC(=O)CS(=O)(=O)c1cccc2nsnc12,-0.613% (inactive),–
O=[N+]([O-])c1ccc(C=Nc2ccc(Cl)cc2Cl)s1,–,25.1 µM (active)
CCN(Cc1ccccc1)Cc1c(O)ccc2c(=O)c(-c3ccc(Cl)cc3Cl)coc12,-29.1% (inactive),–
CC(NC(=O)c1cc2c(=O)n3ccccc3nc2n(C(C)C)c1=N)c1ccccc1 (centres undefined),-1.78% (inactive),–
O=C(CC(c1cccs1)N1Cc2ccccc2C1=O)Nc1ccc(F)cc1F (centres undefined),-8.15% (inactive),–
Cc1cccc(NC(=O)C(C)SCc2ccccc2)c1 (centres undefined),-15.1% (inactive),–
C=CCN1C=C2C(=O)C(C)(OC(=O)CCc3ccccc3)C(=O)C=C2C=C1c1ccc(C#N)cc1 (centres undefined),-25.6% (inactive),–
c1ccc(-c2nccc(-c3ccc(-n4cnc5ccccc54)cc3)n2)nc1,3.5% (inactive),–
O=C(Nc1cccc([N+](=O)[O-])c1)c1ccc2c(c1)OCO2,2.85% (inactive),–
CN1CCN(C(CNC(=O)c2ccccc2F)c2ccc3c(c2)OCO3)CC1 (centres undefined),-3.13% (inactive),–
Cc1ccc(CNS(=O)(=O)c2ccc(-c3cc(C(F)(F)F)on3)s2)cc1,6.71% (inactive),–
Cc1ccc(NC2=C(c3ccc(C(F)(F)F)cc3)C(=O)c3ccccc32)cc1F,1.74% (inactive),–
COc1ccc(NC2=CC(=S)NC(C)(C)C2)cc1,–,35.5 µM (active)
COc1ccc(CCNc2nc(-c3ccc(Cl)cc3)cc(C(F)(F)F)n2)cc1OC,0.381% (inactive),–
COc1ccc(Cn2ccc3nc(C)c(C(=O)Nc4ccc(C)c(F)c4)cc3c2=O)cc1,-0.138% (inactive),–
COc1ccc(Cl)cc1S(=O)(=O)N1CCN(CC(=O)C(C)(C)C)CC1,-27.4% (inactive),–
CCCN1CN=C(NS(=O)(=O)c2ccc(NC(C)=O)cc2)NC1,5.57% (inactive),–
CCC(=O)N1CCc2cc(CNS(=O)(=O)c3ccc(Br)s3)ccc21,2.77% (inactive),–
Cc1sc2ncn(CC(=O)N3CCN(c4ccc(F)cc4)CC3)c(=O)c2c1S(=O)(=O)N1CCN(c2ncccn2)CC1,-0.836% (inactive),–
Cc1cccc(NC(=O)/C(=C\c2ccco2)NC(=O)c2ccccc2)c1,–,20 µM (active)
O=C(CC(Cc1ccccc1)C(=O)O)NCCc1ccc2c(c1)OCO2 (centres undefined),-1.4% (inactive),–

Compound,"activity change, negative = inhibition",Potency
CC(=O)c1ccc(-c2nnc(CCC(=O)N(C)Cc3cnc4ccccn34)o2)s1,-14.4% (inactive),–
CN(C)CCCN(C(=O)c1ccc(S(=O)(=O)N2CCCc3ccccc32)cc1)c1nc2ccc(F)cc2s1,-19.5% (inactive),–
CCOc1ccc(CCNC(=O)c2c(C)oc3ncn(C)c(=O)c23)cc1,0.186% (inactive),–
C#CCNC(=O)C1=C[C@@H](c2ccccc2)[C@H](CCCO)[C@@H](OCC)O1,–,35.5 µM (active)
CCOc1ccc(C(C)=O)cc1COC(=O)CNC(=O)c1cccs1,–,11.2 µM (active)
COc1ccc(C(=O)Nc2ccc(F)cc2F)cc1,6.18% (inactive),–
Cc1c(CNCCc2ccccc2)c(C(=O)O)c(C)n1-c1ccccc1,–,44.7 µM (active)
O=C(CN1CCN(S(=O)(=O)/C=C/c2ccccc2)CC1)NC(=O)NCc1ccco1,–,28.2 µM (active)
CCc1ccc(-n2nc(C)c3c(C)cc(=O)n(CC(=O)Nc4ccc(F)cc4C)c32)cc1,-0.967% (inactive),–
O=C(Nc1ccccc1-c1ccccc1)c1cccs1,-1.38% (inactive),–
O=C1CC(c2nnc(Cc3ccc(Cl)cc3)o2)CN1c1ccccc1 (centres undefined),3.72% (inactive),–
CC(C)c1c(O)nc(SCCOc2ccc(Cl)cc2)[nH]c1=O,0.293% (inactive),–
Cc1ccc2c(=O)c(C(=O)c3cccc(Cl)c3)cn(CC(=O)NCc3ccccc3)c2n1,5.5% (inactive),–
COc1cccc(C(=O)Nc2ccc(-c3cc(C(F)(F)F)nn3-c3ccccc3)cc2)c1,14.5% (inactive),–
CCCCN(C)CCCNC(=O)CN1N=C(c2ccc(OC)cc2)CCC1=O,2.84% (inactive),–
COCCn1nnnc1C(c1cc2ccc(OC)cc2[nH]c1=O)N1CCc2ccccc2C1 (centres undefined),–,44.7 µM (active)
COc1ccc(CNc2nc(-c3ccc(Cl)cc3)nn2S(=O)(=O)c2ccc(C)cc2)cc1,-0.796% (inactive),–
Cc1onc(C(=O)Nc2ccc3c(c2)OCO3)c1[N+](=O)[O-],-12.1% (inactive),–
CCC1CCCCN1C(=O)Cn1c(=O)n(CCCCCC(=O)NCc2ccccc2)c(=O)c2sccc21 (centres undefined),-7.45% (inactive),–
CCc1cnc2c(c1SCC(=O)N1CCC(C)CC1)c(=O)n(C)c(=O)n2C,-0.0016% (inactive),–
COc1ccc(CC(=O)Nc2ccc(-c3nc4ccccc4s3)c(C)c2)cc1,6.41% (inactive),–
Cc1cc(-c2ccc(C)c(S(=O)(=O)N3c4ccccc4CC3C)c2)on1 (centres undefined),11.2% (inactive),–
COc1ccccc1NC(=O)c1sc2nc(C)c(C(=O)Nc3ccc(Cl)cc3)c(-c3ccc(Br)cc3)c2c1N,2.29% (inactive),–
CCOc1ccc(CNC(=O)C2CCCN(S(=O)(=O)N(CC)c3ccc(OCC)cc3)C2)cc1 (centres undefined),-9.5% (inactive),–
